Data published in PubChem BioAssay AID504332 (National Center for Advancing Translational Sciences (NCATS), 2011).
“And” between values parts separate entries of the source, which are not always exact repeats. Equal values may be shown once. The campaign covered roughly 350,000 compounds. About 31,000 (8.9%) were called active. About 15% were inconclusive and are not listed. The call rests on the fitted dose curve; in most records, active means well fitted inhibition curve with a large enough effect; inconclusive means small, poorly fitted or top-dose-only effect; inactive means no such curve, though single readings can be large or run the other way. Only a selection was taken, and actives are over-represented in it overall. A structure can be active in one record and inactive in another.

Each compound was assayed against Histone-lysine N-methyltransferase EHMT2 (Homo sapiens) (UniProt Q96KQ7) (assay: qHTS Assay for Inhibitors of Histone Lysine Methyltransferase G9a). Conditions: G9a H3K9 monomethylation, AlphaScreen, 2 h; series mostly up to 59 µM; activity, negative = inhibition: at the top concentration.
Procedure, shortened: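 Signal arises when biotinylated H3K9 peptide, once monomethylated, bridges streptavidin donor and antibody-captured acceptor beads. Enzyme at 20 nM was preincubated 15 min with test compounds; peptide 500 nM and SAM 20 uM then reacted for 2 h.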
Further: nearly all actives have a fitted effect of over 75% in size.
On the % scale 0 is the no-effect control and ±100 the full control effect; potency means the concentration at half of the fitted maximal effect.

Histone-lysine N-methyltransferase EHMT2 (Homo sapiens), sequence (Q96KQ7 913-1193 limits assumed): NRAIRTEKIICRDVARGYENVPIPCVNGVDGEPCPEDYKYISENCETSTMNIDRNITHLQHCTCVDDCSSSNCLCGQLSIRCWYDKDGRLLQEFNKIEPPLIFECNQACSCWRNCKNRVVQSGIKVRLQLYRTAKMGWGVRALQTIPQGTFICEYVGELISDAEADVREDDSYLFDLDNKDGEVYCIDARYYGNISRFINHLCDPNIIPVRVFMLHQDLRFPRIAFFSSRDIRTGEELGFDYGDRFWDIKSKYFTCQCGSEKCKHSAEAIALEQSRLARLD

| Compound | activity, negative = inhibition | Potency |
| --- | --- | --- |
| CCOC(=O)C1CCN(S(=O)(=O)c2ccc3c(c2)N(C)C(=O)CC(=O)N3C)CC1 |  | inactive and 79.4 µM (active) |
| CCOC(=O)Cn1c(SC)nc2sc3c(c2c1=O)CC(C)(C)OC3 | 8.03% (inactive) |  |
| Cc1ccc(C)c(N2CCN(C(=O)Cn3nc(C)c4sc5ccccc5c4c3=O)CC2)c1 |  | 12.6 µM (active) |
| Cc1cc(C)c(S(=O)(=O)N(C)CC(=O)NCC2CCCO2)c(C)c1 (stereo not given) | 24.8% [at 102 µM] (inactive) |  |
| CC(NC(=O)C(=O)Nc1nccs1)c1ccccc1 (stereo not given) |  | 50.1 µM (active) |
| Cc1ccccc1Nc1nc(N)nc(CN2CCN(c3ccccn3)CC2)n1 | -45.5% [at 12.7 µM] (inactive) |  |
| OC(c1ccc(Cl)cc1)C(CN1CCOCC1)c1ccccc1 (stereo not given) | -30.5% [at 2.33 µM] (inactive) |  |
| CCOC(=O)c1nnn(CC(=O)NC(=O)Nc2ccccc2F)c1C(=O)OCC | -35.9% (inactive) |  |
| CCOc1ccc(S(=O)(=O)NCCC(=O)NCC2CCCO2)cc1 (stereo not given) | 28.8% [at 12.7 µM] (inactive) |  |
| CCCCn1c(N)c(N(CC(C)C)C(=O)c2cnc(C)cn2)c(=O)[nH]c1=O | -29.2% [at 102 µM] (inactive) |  |
| N#Cc1ccc(OCC(=O)NC(=O)NC2CCS(=O)(=O)C2)cc1 (stereo not given) | -2.17% [at 12.7 µM] (inactive) |  |
| O=S(=O)(N1CCOCC1)N1CCN(c2ccccc2F)CC1 | 0.689% [at 102 µM] (inactive) |  |
| N#Cc1c(-c2cccs2)nc(SCC(=O)c2ccc(Br)cc2)[nH]c1=O |  | 39.8 µM (active) |
| O=C(Cc1ccccc1)NNC1CC(=O)N(c2ccc(Br)cc2)C1=O (stereo not given) | 17.2% (inactive) |  |
| COc1c(Cl)cc(Cl)cc1C(=O)Nc1cccc2cccnc12 | 56.1% (inactive) |  |
| COc1cc(C(=O)Nc2ncccc2C)ccc1OCC(=O)N1CCOCC1 | 19.4% (inactive) |  |
| CCCC(=O)N1CCc2[nH]c3ccccc3c2C1 |  | 39.8 µM (active) |
| Cc1ccc(CNC(=O)CCc2c(C)nc3nc(CNC(=O)OC(C)(C)C)nn3c2C)cc1 | -2.86% (inactive) |  |
| CN(C)CCOCCOc1ccc(Cl)c2ccccc12 |  | 14.1 µM (active) |
| Cc1ccc(NS(=O)(=O)c2cccs2)cc1S(=O)(=O)N1CCCCCC1 | 5.06% [at 102 µM] (inactive) |  |
| CCNC(=O)c1cnn(-c2ccccc2)c1-c1ccccc1 | -1.29% [at 102 µM] (inactive) |  |
| O=C(NNc1ccccn1)c1ccc(Cl)nc1 |  | 3.55 µM (active) |
| CC(C)(C)c1cc(P(=O)(c2ccccc2)c2ccccc2)ccc1O | 3.56% [at 102 µM] (inactive) |  |
| COc1ccc(CCNC(=O)c2cc(=O)c3c(C)cc(C)cc3o2)cc1OC | -8.8% (inactive) |  |
| CN1CCN(CC#CCC2(O)c3ccccc3-c3ccccc32)CC1 |  | 35.5 µM (active) |

| Compound | activity, negative = inhibition | Potency |
| --- | --- | --- |
| O=C(CCOc1ccccc1)N(Cc1cccnc1)c1nc2ccc(Cl)cc2s1 | -3.53% (inactive) |  |
| COc1ccc(F)cc1S(=O)(=O)NCC(c1ccc2c(c1)OCO2)N1CCN(C)CC1 (stereo not given) |  | 50.1 µM (active) |
| CCc1c(C)sc(NC(=O)C2c3ccccc3Oc3ccccc32)c1C(=O)OC(C)C |  | inactive |
| COc1cc(OC)c(-n2cc(-c3ccc(Cl)cc3)[nH]c2=O)cc1Cl |  | 31.6 µM (active) |
| O=C(/C=C/c1ccccc1)c1ccccc1O |  | 44.7 µM (active) |
| Cc1cc(NC(=O)CC(C)C)cc(-c2nc3ncccc3o2)c1O | 2.52% (inactive) |  |
| Cn1c(=O)[nH]c(=O)c2c1nc(Br)n2CCCCSc1nc2ccccc2o1 | -18.1% (inactive) |  |
| CNC(=O)c1c(NC(NC(=O)c2ccco2)C(=O)c2ccc(Cl)cc2)sc2c1CCCC2 (stereo not given) |  | 11.2 µM (active) |
| COc1ccc(C(=O)NC2CCN(C(=S)Nc3ccccc3)CC2)cc1 | -1.57% [at 102 µM] (inactive) |  |
| CCCc1cc(=O)oc2cc(OCC(=O)Nc3ccc(CN4CCOCC4)cc3)c(Cl)cc12 | 3.1% [at 0.501 µM] (inactive) |  |
| C=CCN1C(=O)C(O)(CC(=O)c2ccc(Cl)cc2)c2ccccc21 (stereo not given) |  | 44.7 µM (active) |
| COc1ccc([C@H]2CC(=O)C=C(c3ccc(CO)cc3)C2)cc1 | 11.2% [at 0.501 µM] (inactive) |  |
| CS(=O)(=O)Nc1ccc(C2=NN(S(C)(=O)=O)C(c3cccs3)C2)cc1 (stereo not given) | -27.8% [at 102 µM] (inactive) |  |
| Cc1nn(Cc2ccc(F)cc2)c(C)c1NC(=O)c1cc(CC(C)C)on1 | -7.61% (inactive) |  |
| OC(COc1ccc2ccccc2c1)CN1CCOCC1 (stereo not given) | -4.94% (inactive) |  |
| Oc1ccc(-c2[nH]ncc2-c2nc3ccccc3s2)c(O)c1 | -10.1% [at 102 µM] (inactive) |  |
| CC(=O)Nc1ccc(/C=C/C(=O)c2ccccc2)cc1 | -1.87% [at 2.33 µM] (inactive) |  |
| CC(=O)c1ccc(NC(=O)CSc2nc(-c3ccccc3F)nc3c2c(=O)n(C)c(=O)n3C)cc1 | 6.95% (inactive) |  |
| Cc1cc(NC(=O)c2cccc(Cl)c2)ccc1-c1cc2ccccc2oc1=O | -4.3% (inactive) |  |
| CCCC(=O)Nc1ccc(C(=O)NCCCn2ccnc2)cc1 | 19.1% (inactive) |  |
| Cc1ccc(-c2nc(C)sc2CC(=O)O)cc1 | -39.5% (inactive) |  |
| CCOC(=O)C1=C(CCc2ccccc2)NC(=O)NC1c1ccc2ccccc2c1 (stereo not given) | -5.48% [at 102 µM] (inactive) |  |
| COc1ccccc1CNC(=O)c1ccc(CS(=O)c2ccccc2Cl)o1 (stereo not given) | 2.15% (inactive) |  |
| O=C(Cc1cc(=O)[nH][nH]1)N/N=C/c1ccccc1[N+](=O)[O-] | 9.5% [at 102 µM] (inactive) |  |
| O=C(N/N=C/c1c[nH]c2ccccc12)c1ccccc1O | 14.7% [at 102 µM] (inactive) |  |

| Compound | activity, negative = inhibition | Potency |
| --- | --- | --- |
| O=C(c1ccc(Cl)c(S(=O)(=O)N2CCCCC2)c1)N1CCCCCC1 | 28.7% [at 102 µM] (inactive) |  |
| CCc1ccc(CNC(=O)c2ccc(CS(=O)c3ccc(Br)cc3)o2)cc1 (stereo not given) | -1.56% (inactive) |  |
| CCOc1ccc(NC(=O)c2nc(SCC)ncc2Cl)cc1 | -3.51% [at 102 µM] (inactive) |  |
| C=C(C)CNc1cc(S(=O)(=O)N2CCOCC2)ccc1Oc1ccccc1 | 21.5% [at 12.7 µM] (inactive) |  |
| Cc1ccc(C)c(N2CCN(C(=O)Cn3ncc4c(=O)oc5ccc(C)cc5c43)CC2)c1 | -1.95% (inactive) |  |
| O=C1c2cccc3cccc(c23)C(=O)N1c1cccc(O)c1 | 21.1% [at 2.33 µM] (inactive) |  |
| O=C(CS(=O)(=O)c1cccc2nsnc12)N1CCN(c2cccc(Cl)c2)CC1 | 4.58% (inactive) |  |
| COc1ccccc1C(=O)NCCC(=O)NC(C)CCc1ccccc1 (stereo not given) | 3.84% [at 0.501 µM] (inactive) |  |
| Cc1c(NC(=O)Cc2ccccc2)cccc1-c1nc2cccnc2s1 | -27.2% (inactive) |  |
| COc1ccc(-c2nn3c(-c4ccccc4)nnc3s2)cc1OC |  | 35.5 µM (active) |
| Cc1ccc(C(=O)N/C(=C\c2cn(S(=O)(=O)N(C)C)c3ccccc23)C(=O)N2CCCC2)cc1 | 14.9% [at 102 µM] (inactive) |  |
| COc1ccc(Cl)cc1C(=O)NNC(=S)NC1CCCC1 | 16.1% [at 102 µM] (inactive) |  |
| Cc1cccc(C)c1NC(=O)N1CC(C)OC(C)C1 (stereo not given) | 16.9% [at 102 µM] (inactive) |  |
| CCOC(=O)c1cc(=O)c2ccc(OCc3ccccc3)cc2o1 | -4.05% [at 102 µM] (inactive) |  |
| COc1ccc(-c2c3c(=O)n(C)c(=O)n(C)c3c3c(C)nc4ccccc4n23)cc1 | 7.67% (inactive) |  |
| Cc1ccc(Cl)cc1NC(=O)CSc1nc2ccccc2nc1Cc1ccccc1 | -2.39% (inactive) |  |
| O=C(CN1CCc2ccccc21)NC(c1ccccc1)c1ccccc1 |  | 39.8 µM (active) |
| Fc1ccc(CSc2nc(NCc3ccccc3)c3ccccc3n2)cc1 | 1.81% (inactive) |  |
| Cc1cc2c(cc1S(=O)(=O)CCC(=O)Nc1ccc(OC(F)(F)F)cc1)OCC(=O)N2 | -2.89% (inactive) |  |
| C=CCOc1cccc(CNn2cn[nH]c2=S)c1 | 24.4% [at 0.0925 µM] (inactive) |  |
| Cc1cc(NC(=O)CSc2nnc(Nc3ccccc3F)s2)no1 | 1.03% [at 102 µM] (inactive) |  |
| CSc1ccc(CCNC(=O)c2cnn(-c3ccccc3)c2-n2cccc2)cc1 | 3.56% (inactive) |  |
| O=C(C[n+]1cc(Br)cc2ccccc21)c1ccc(F)cc1 |  | 50.1 µM (active) |
| O=C(NCC1CCCO1)c1cc2c([nH]c3ccccc32)c(-c2ccc(F)cc2)n1 (stereo not given) | 6.78% [at 12.7 µM] (inactive) |  |
| CN(C)/N=C/c1cc(Cl)cc([N+](=O)[O-])c1O | -14.3% (inactive) |  |

| Compound | activity, negative = inhibition | Potency |
| --- | --- | --- |
| CC1CCCC(NC(=O)c2cc(S(=O)(=O)N3CCCCC3)ccc2Cl)C1C (stereo not given) | 12.6% [at 12.7 µM] (inactive) |  |
| CN(C)c1nc(=Nc2cccc(Cl)c2)ss1 |  | 6.31 µM (active) |
| Cc1ccc(CNC(=O)CCC(=O)N2Cc3ccccc3Oc3ncccc32)cc1 | -18.3% (inactive) |  |
| COc1cccc(-n2ccn(CC(=O)NCc3ccc(C)cc3)c(=O)c2=O)c1 | 0.48% (inactive) |  |
| O=C1CCN(C(=S)NCCc2ccccc2)CC1 | -0.505% [at 102 µM] (inactive) |  |
| CC(C)c1ccc(S(=O)(=O)N2CCN(C(=O)CN3C(=O)NC(C)(c4ccccc4)C3=O)CC2)cc1 (stereo not given) | 0.311% [at 102 µM] (inactive) |  |
| Cc1cc2c(cc1C)C(c1cccc(OC(C)C)c1)CC(=O)N2 (stereo not given) | -3.79% (inactive) |  |
| COc1cc(NS(=O)(=O)c2ccc(NC(C)=O)cc2)cc(OC)c1 | -9.27% (inactive) |  |
| COc1ccccc1CN1CC2(CCN(S(=O)(=O)c3ccccc3)CC2)C1 | 8.67% [at 12.7 µM] (inactive) |  |
| O=C(COc1ccc(Cl)cc1[N+](=O)[O-])N1CCCCC1 | -22.5% [at 102 µM] (inactive) |  |
| CC1CCCCC1NC(=O)CSc1nnc(N)s1 (stereo not given) | 9.08% (inactive) |  |
| CC(=O)Nc1ccc(-c2csc(NC(=O)Nc3ccccc3)n2)cc1 |  | 44.7 µM (active) |
| Cc1ccc(S(=O)(=O)N(C)C)cc1NC(=O)COC(=O)/C=C/c1cccs1 |  | 28.2 µM (active) |
| CCN(CC)S(=O)(=O)c1ccc2c(c1)N(CC(=O)NCc1ccccc1)C(=O)CS2 | 7.17% (inactive) |  |
| CCOC(=O)c1c(-c2ccc(-c3ccccc3)cc2)csc1NC(=O)CCC(=O)O | -35% [at 102 µM] (inactive) |  |
| O=c1onc(-c2c(F)cccc2F)n1-c1ccccc1Cl | 22.1% [at 102 µM] (inactive) |  |
| O=C(NCCc1ccccc1)c1cnc2sc(N3CCCC3)nn2c1=O | 13.7% (inactive) |  |
| O=C1C(=O)N(CCCO)C(c2ccccc2)/C1=C(\O)c1ccc(Br)cc1 (stereo not given) | 12.3% [at 0.501 µM] (inactive) |  |
| CCOC(=O)N1CCN(Cc2nc(Cc3cccc(C(F)(F)F)c3)no2)CC1 | 0.109% [at 102 µM] (inactive) |  |
| Cc1ccccc1NC(=O)CN1C(=O)C(C)(C)c2ccccc21 | 13.1% (inactive) |  |
| c1ccc(CNc2ncnc3[nH]ncc23)cc1 | 0.452% (inactive) |  |
| CC(C)NC(=O)/C(C#N)=C\c1ccc(N(C)C)c(Br)c1 |  | 39.8 µM (active) |
| O=S(=O)(NCCCCCCNS(=O)(=O)c1c(F)cccc1F)c1ccc2c(c1)OCCO2 | 21.9% [at 2.33 µM] (inactive) |  |
| O=C(CSc1nccn1-c1ccc(F)cc1)Nc1cccc2ccccc12 |  | 14.1 µM (active) |
| COc1ccc(CCNC(=O)CCCn2c(=O)c3ccccc3n(Cc3ccc(C)cc3)c2=O)cc1OC | -28% (inactive) |  |
